PubChem BioAssay AID686979 (National Center for Advancing Translational Sciences (NCATS), 2013)
Out of some 420,000 compounds screened, about 50,000 (12%) were called active. About 26% were inconclusive and are not listed. The call rests on the fitted dose curve; in most records, active means well fitted inhibition curve with a large enough effect; inconclusive means small, poorly fitted or top-dose-only effect; inactive means flat fitted curve, though single readings scatter. The list comes from a sample in which actives are over-represented; it also holds similar structures and randomly drawn compounds.

Experiment: qHTS for Inhibitors of human tyrosyl-DNA phosphodiesterase 1 (TDP1): qHTS in cells in presence of CPT; further: nearly all actives have a fitted effect of over 55% in size
Conditions: chicken DT40 Tdp1-/-;hTDP1 cells + 20 nM CPT, ATP luminescence, 48 h; series mostly up to 46.2 µM; activity change, negative = growth inhibition: at the top concentration
How it was run: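 Chicken DT40 Tdp1-/- cells stably complemented with human TDP1 were seeded at 400 cells/well in medium containing 20 nM camptothecin, exposed to pin-transferred compounds, and grown at 37 °C for at least 48 hr. Viability was read as ATP luminescence.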
On the % scale 0 is the no-effect control and ±100 the full control effect; potency means the concentration at half of the fitted maximal effect.

Row | SMILES | activity change, negative = growth inhibition | Potency
1 | O=C(Nc1ccccc1)c1ccc(NC(=O)c2cccs2)cc1 | -21.6% (inactive) | 
2 | CC(=O)c1cccc(OCC(=O)OCC(=O)Nc2cc(S(=O)(=O)N3CCCCC3)ccc2C)c1 | -0.0276% (inactive) | 
3 | COc1cc(OC)c(S(=O)(=O)Nc2ccccc2C(=O)O)cc1S(=O)(=O)Nc1ccccc1C(=O)O | 9.05% (inactive) | 
4 | COC(=O)C(NS(=O)(=O)c1ccc(F)cc1)c1ccccc1 (stereo unspecified) | -24.2% (inactive) | 
5 | CC(CNC(=O)c1ccc(N)cc1)NC(=O)c1ccc(N)cc1 (stereo unspecified) | -14.5% (inactive) | 
6 | CC1CCC2(CC1)NC(=O)N(CC(=O)c1ccc3c(c1)OCO3)C2=O (stereo unspecified) | 4.95% (inactive) | 
7 | Cc1nnc(N2CCCC(C(=O)NCCN(C)C)C2)c2nn(-c3ccccc3)c(C)c12 (stereo unspecified) | -16.4% (inactive) | 
8 | CN(Cc1ccc(F)cc1)C(=O)COc1ccc2ccccc2c1 | 21.9% (inactive) | 
9 | COc1ccccc1NC(=O)c1cc(N2C(=O)C3C4CCC(C4)C3C2=O)ccc1Cl (stereo unspecified) |  | inactive
10 | Cc1c(NC(=O)/C=C/C(=O)O)cccc1[N+](=O)[O-] | -18.6% (inactive) | 
11 | O=C(c1ccccc1F)N1CCN(S(=O)(=O)c2ccc(Br)cc2)CC1 | -17.3% (inactive) | 
12 | COc1ccc(OC)c(C(=O)c2ccc(C(=O)O)cc2)c1 | -7.43% (inactive) | 
13 | CN(c1ccccc1)S(=O)(=O)c1ccc(Cl)c(C(=O)OCC(=O)N2CCOCC2)c1 | 2.02% (inactive) | 
14 | CCOc1ccccc1C(=O)Nc1ccc(S(=O)(=O)N2CCCCC2c2cccnc2)cc1 (stereo unspecified) |  | 18.4 µM (active)
15 | O=S(=O)(Nc1cccc(-n2cnnn2)c1)c1cnc(Cl)c(Cl)c1 | -19.4% (inactive) | 
16 | Cc1cc2ccccc2n1CCC(=O)O | 10.1% (inactive) | 
17 | CC1CCCN(c2cc3c(cc2F)c(=O)c(S(=O)(=O)c2cccc(Cl)c2)cn3Cc2ccccc2)C1 (stereo unspecified) | 0.498% (inactive) | 
18 | COc1ccc(C(=O)NCc2ccccc2C)cc1S(=O)(=O)NC1CCCC1 | -4.79% (inactive) | 
19 | CC(=O)NC(CC(=O)Nc1ccc(S(=O)(=O)N2CCOCC2)cc1)c1ccccc1 (stereo unspecified) | 0.997% (inactive) | 
20 | COc1ccc(Nc2ccc([N+](=O)[O-])cn2)cn1 | 2.83% (inactive) | 
21 | Cc1ccn(CC(=O)N2N=C(C(F)F)CC2(O)C(F)F)n1 (stereo unspecified) | -25.3% (inactive) | 
22 | c1cncc(CNc2ccnc(-c3ccc4c(c3)OCO4)n2)c1 |  | 8.2 µM (active)
23 | CC(=O)Nc1cccc(NC(=O)CSc2nccn2Cc2ccc3c(c2)OCO3)c1 | -27.2% (inactive) | 
24 | O=C(COc1ccccc1F)OCc1cc(=O)n2nc(C3CCCCC3)sc2n1 | -2.79% (inactive) | 
25 | O=C(OCCOc1ccccc1F)c1cc(S(=O)(=O)N2CCOCC2)ccc1F | 10% (inactive) | 
26 | COC(=O)c1ccc(CNC(=O)C2CCC(=O)N(Cc3ccccn3)C2)cc1 (stereo unspecified) | -14.2% (inactive) | 

Row | SMILES | activity change, negative = growth inhibition | Potency
27 | CN1CCN(C(=O)c2ccc(-c3cc4nc(NCc5cccnc5)n(C)c(=O)c4s3)cc2)CC1 | 3.92% (inactive) | 
28 | NC(=O)COC(=O)c1ccc2c(c1)C(=O)N(Cc1ccco1)C2=O | -16.2% (inactive) | 
29 | COC1=C/C(=C/c2c(N)n3nc(CC(=O)N4CCOCC4)sc3nc2=O)C=CC1=O | -0.843% (inactive) | 
30 | COc1ccc(C2NC(=O)C(=O)/C2=C(\O)c2ccc(Cl)cc2)cc1OC (stereo unspecified) | 1.92% (inactive) | 
31 | COc1ccc2nc(Nc3nc(-c4cc5ccccc5oc4=O)cs3)sc2c1 |  | 5.8 µM (active)
32 | CCCc1nc2c(c(=O)c3ccccc3n2C)c(=O)n1C1CCCCCC1 |  | 18.4 µM (active)
33 | Cc1cccc(C(=O)Nc2ccc(Oc3cnccn3)cc2)c1 | -11.8% (inactive) | 
34 | COC(=O)c1ccc(Cc2ccccc2)o1 | 3.76% (inactive) | 
35 | CCOc1n[nH]c(-c2ccccc2)n1 | -5.81% (inactive) | 
36 | Cc1ccccc1CNC(=O)CCC(=O)N1Cc2ccccc2Oc2ncccc21 | -15.2% (inactive) | 
37 | O=C(CSc1nnc(-c2ccco2)n1Cc1ccccc1)NC(=O)NCc1ccco1 | -15.2% (inactive) | 
38 | Cc1ccccc1N(C(=O)CNC(=O)c1cccs1)C(C(=O)NC1CCCC1)c1ccncc1 (stereo unspecified) | 0.575% (inactive) | 
39 | CCOc1ccc(CCNC(=O)c2ccc3c(c2)sc2nc(-c4ccc(F)cc4)cn23)cc1OCC |  | 7.31 µM (active)
40 | CSc1ncnc2c1ncn2CCCNCC1CCCCC1 | -26.5% (inactive) | 
41 | COc1ccc([C@H]2CC(=O)C=C(c3ccc(C)cc3)C2)cc1 | -23.5% (inactive) | 
42 | CC1CN(C(=O)c2ccccc2NS(=O)(=O)c2cccc([N+](=O)[O-])c2)CC(C)O1 (stereo unspecified) | -3.65% (inactive) | 
43 | CC(Sc1nc2cc(Cl)ccc2s1)C(=O)Nc1ccc2c(c1)OCO2 (stereo unspecified) | 5.21% (inactive) | 
44 | CN(Cc1ccccc1)C(=O)CCS(=O)(=O)c1cc(Br)cc2c1N(C(=O)C1CC1)CC2 |  | 13 µM (active)
45 | O=C(c1cccc(Cn2cccn2)c1)N1CCOc2c(cc(-c3csc4ccccc34)cc2OC2CCOC2)C1 (stereo unspecified) |  | 18.4 µM (active)
46 | C/C(=N/NC(=O)CC(=O)N/N=C(\C)c1ccc([N+](=O)[O-])cc1)c1ccc([N+](=O)[O-])cc1 | -0.378% (inactive) | 
47 | COc1ccccc1NC(=O)C1CCN(C(=O)c2ccc(C(C)(C)C)cc2)CC1 |  | 23.1 µM (active)
48 | CC1=CC(C)(C)NC(=S)N1c1ccccc1 |  | 20.6 µM (active)
49 | CC1(C)CC(=O)C(C=NCCN2CCN(C(=S)Nc3cccc(Cl)c3)CC2)=C(O)C1 | 0.286% (inactive) | 
50 | COc1ccc(CNC(=O)COC(=O)c2sccc2C)cc1OC | -16.2% (inactive) | 
51 | O=C(NNC(=O)c1cc(S(=O)(=O)N2CCCCC2)ccc1Cl)c1ccccc1O |  | 23.1 µM (active)
52 | O=C(Cn1c[n+](CC(=O)c2ccc([N+](=O)[O-])cc2)cn1)c1ccc([N+](=O)[O-])cc1 |  | 16.4 µM (active)

Row | SMILES | activity change, negative = growth inhibition | Potency
53 | COc1ccccc1NS(=O)(=O)c1ccc(C)c(C(=O)NCC(c2ccco2)N(C)C)c1 (stereo unspecified) | 12.3% (inactive) | 
54 | CCN(C[C@H]1N[C@@](CC)(C(=O)OC)[C@H]2C(=O)N(Cc3ccccc3)C(=O)[C@@H]12)S(=O)(=O)c1ccccc1 | -24% (inactive) | 
55 | COc1cccc(NC(=S)NC(=O)c2c(Cl)c(C)nn2C)c1 | 3.79% (inactive) | 
56 | COc1ccc(CCNC(=O)CN(c2ccccc2)S(=O)(=O)c2ccccc2)cc1 | -25.5% (inactive) | 
57 | Cc1c(C2=CCN(S(=O)(=O)c3ccc(Cl)cc3)CC2)c2ccccc2n1C | -25% (inactive) | 
58 | COc1ccccc1CC(=O)Nc1ccc([N+](=O)[O-])cc1OC | -27.9% (inactive) | 
59 | Cc1cnc(C)c(-c2cc(F)c3c(c2)CC(CNC(=O)c2cccc(Cn4cccn4)c2)O3)n1 (stereo unspecified) | -5.96% (inactive) | 
60 | CC1=C(C(=O)OCc2ccc(C)cc2)C(c2c(Cl)cccc2Cl)CC(=O)N1 (stereo unspecified) | -45.1% (inactive) | 
61 | COc1ccc(-c2nc3cc(C)ccn3c2NC2CCCCC2)cc1SC1CCCCC1 |  | 29.6 µM (active)
62 | COc1ccc(C(=O)C2CCCN(C(=O)c3ccc(OC)o3)C2)c(C)c1 (stereo unspecified) |  | 20.6 µM (active)
63 | Cc1ccccc1OCC(=O)NNC(=O)c1cc(S(=O)(=O)N(C)C)ccc1N1CCCC1 | -16.2% (inactive) | 
64 | Cc1ccc2[nH]c3c(=O)n(CC(=O)NC(C)C)ncc3c2c1 | -21.8% (inactive) | 
65 | CC(C)NC(=O)COCc1cc(-c2ccc3c(c2)OCO3)on1 | -0.118% (inactive) | 
66 | Cn1cnc([N+](=O)[O-])c1Sc1n[nH]c(N)n1 | -7.25% (inactive) | 
67 | CCCCCC(=O)N1C[C@H](O)[C@@H](n2cc(COC(=O)c3ccccc3)nn2)C[C@@H]1c1ccc(C)cc1 |  | 0.82 µM (active)
68 | CCCn1nc2cc(C(=O)NCc3ccccc3)ccc2c1OCC | -13.4% (inactive) | 
69 | COc1ccc(C(=O)N/N=C2\CCS(=O)(=O)c3ccc(F)cc32)cc1OC |  | 18.4 µM (active)
70 | O=C(NCc1ccncc1)c1ccc(NS(=O)(=O)c2cccc([N+](=O)[O-])c2)cc1 | -13% (inactive) | 
71 | COc1cc(/C=N/NC(=O)c2cc(-c3ccccc3C)nc3ccccc23)cc(OC)c1O |  | 5.8 µM (active)
72 | NS(=O)(=O)c1ccc(NC(=O)COc2ccc(S(=O)(=O)NC3CCCCC3)cc2)cc1 | -27.9% (inactive) | 
73 | O=C(Cn1cc(C(F)(F)F)ccc1=O)Nc1ccc2c(c1)OCCO2 | 2.89% (inactive) | 
74 | Cc1ccc(S(=O)(=O)N2CCN(C(=O)COC(=O)c3c(C)noc3C)CC2)c(C)c1 | -14.3% (inactive) | 
75 | CCc1cccc(-n2nnc(-c3nsc(NC(=O)c4ccc(C)cc4)n3)c2C)c1 |  | 9.2 µM (active)
76 | O=C(CCCOc1ccc(Cl)cc1Cl)NNC(=O)C1CCC1 | -2.64% (inactive) | 
77 | C[C@@H]1CC[C@]2(O[C@@H](CCO)C[C@H](O)[C@H]2O)O1 | -8.7% (inactive) | 
78 | CCN(CC)S(=O)(=O)c1ccc(N2CCOCC2)c(NC(=O)c2ccc(=O)n(C)n2)c1 | -10.4% (inactive) | 

Row | SMILES | activity change, negative = growth inhibition | Potency
79 | CCOc1ccc(Br)cc1S(=O)(=O)Nc1ccc(S(=O)(=O)Nc2cc(C)on2)cc1 | 7.48% (inactive) | 
80 | CCc1nnc(NS(=O)(=O)c2ccc(NC(=O)c3cccc(OC(F)(F)C(F)F)c3)cc2)s1 | 6.34% (inactive) | 
81 | Cc1ccccc1Nc1nn2c(=O)c3ccc(C(=O)NCCc4ccc(Cl)cc4)cc3nc2s1 |  | 5.8 µM (active)
82 | CN1OC[C@@H]2CN(S(=O)(=O)c3cccc(C(F)(F)F)c3)[C@H](c3ccc(-c4cc5ccccc5o4)cc3)C[C@@H]21 | -28.6% (inactive) | 
83 | COc1ccc(N/C=C(\C2OC(=O)c3ccccc32)[N+](=O)[O-])cc1 (stereo unspecified) | -1.24% (inactive) | 
84 | Cc1ccc(C=O)cc1Cl | -16.7% (inactive) | 
85 | Cc1cc(NC(=O)CSc2nc(C(C)C)nc3sc4c(c23)CCC(C)C4)no1 (stereo unspecified) |  | 18.4 µM (active)
86 | O=C(NCc1ccccc1)c1cc(-c2cccc(Cl)c2)on1 | -18.1% (inactive) | 
87 | Cc1cccc(C(=O)OCC(=O)NCC(C)C)c1O | 14.8% (inactive) | 
88 | Cc1cccc(-c2nnc(SC(C)C(=O)Nc3ccccc3)n2C)c1 (stereo unspecified) | -10.2% (inactive) | 
89 | N#Cc1ccccc1NC(=O)c1cccc(COc2ccc(Cl)cc2Cl)c1 | -5.45% (inactive) | 
90 | Cc1c(NC(=S)NC(=O)CCc2ccccc2)c(=O)n(-c2ccccc2)n1C | 6.66% (inactive) | 
91 | Cc1cccc(-n2ncc3c(=O)[nH]c(SCC(=O)Nc4cc(C)on4)nc32)c1 | -28.7% (inactive) | 
92 | CN(Cc1ccccn1)Cc1nc(-c2ccc(Cl)cc2)no1 | -0.996% (inactive) | 
93 | CCCn1nc(C(=O)OCc2nc(N)nc(Nc3ccccc3C)n2)c2ccccc2c1=O | -16.3% (inactive) | 
94 | CC1(Oc2ccccc2-c2ccno2)CCN(Cc2ccc(-c3ccccc3)o2)C1 (stereo unspecified) |  | 25.9 µM (active)
95 | Cc1ccc(N(CC(=O)NCC2CCCO2)C(=O)CNS(=O)(=O)c2ccc(Cl)cc2)cc1 (stereo unspecified) | -2.58% (inactive) | 
96 | Cc1nc(SCC(=O)NC2CCCC2)[nH]c(=O)c1C | 5.43% (inactive) | 
97 | COc1ccc(NC(=O)NN2CCN(C)CC2)c(OC)c1 | 2.16% (inactive) | 
98 | CCCCNC(=O)CSc1nccn1Cc1ccccc1 | -14.5% (inactive) | 
99 | Cc1ccc(Nc2c3c(nc4ccccc24)CCC3)cc1 |  | 11.6 µM (active)
100 | COC(CNC(=O)c1ccc2c(c1)ncn2-c1cc(C)cc(C)c1)OC | 14% (inactive) | 
101 | CSc1nnc(C2CCCN(CC(=O)Nc3ccccc3N3CCOCC3)C2)n1C(C)C (stereo unspecified) | -20% (inactive) | 
